# In paper PMC7862700, “An all-to-all approach to the identification of sequence-specific readers for epigenetic DNA modifications on cytosine”:
# Legend:
# Assay in all cases: DAPPL (digital affinity profiling via proximity ligation, sequencing); 10 mM Tris-HCl pH 7.5, 50 mM NaCl, 1 mM DTT, 4% glycerol, room temperature, 30 min; GST-TFs on glutathione beads, 16-mer random dsDNA library, 0.1% formaldehyde crosslink after washing; high values mean tight binding
# Conditions in all cases: protein: recombinant; tags: N-terminal GST; dsDNA, one strand shown
# [1] = target: T1, FLI1 (Homo sapiens, UniProt Q01543 1-452)
# T1 sequence: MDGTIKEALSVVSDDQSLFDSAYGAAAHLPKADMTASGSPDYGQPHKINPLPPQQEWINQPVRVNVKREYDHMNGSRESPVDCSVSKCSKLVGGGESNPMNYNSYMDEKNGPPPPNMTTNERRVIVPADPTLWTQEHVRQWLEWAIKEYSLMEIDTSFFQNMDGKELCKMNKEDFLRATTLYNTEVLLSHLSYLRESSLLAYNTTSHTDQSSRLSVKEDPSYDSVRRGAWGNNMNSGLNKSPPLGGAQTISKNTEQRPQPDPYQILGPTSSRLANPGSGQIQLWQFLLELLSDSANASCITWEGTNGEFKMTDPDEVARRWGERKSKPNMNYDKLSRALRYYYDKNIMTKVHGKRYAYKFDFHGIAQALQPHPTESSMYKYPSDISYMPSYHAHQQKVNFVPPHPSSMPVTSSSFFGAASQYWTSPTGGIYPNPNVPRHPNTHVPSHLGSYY
# Method in brief: (§1)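 Sequencing on an Illumina NextSeq500 followed washing, crosslinking with 0.1% formaldehyde, proximity ligation (BsaI/T4 ligase, 1 h, 37 °C) and PCR amplification of pools that had been incubated for 30 min at room temperature with 200 nmole of a random double-stranded 16-mer DNA library in Tris/NaCl/DTT/glycerol buffer. Each pool held DNA-barcoded human transcription factors, expressed in yeast as GST fusions and captured on glutathione beads, plus a tag-only sample. Binding signal is a hexamer's read frequency for a factor divided by its frequency in the tag-only sample.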
# [2] = target: T2, ELK1 (Homo sapiens, UniProt P19419 1-428)
# T2 sequence: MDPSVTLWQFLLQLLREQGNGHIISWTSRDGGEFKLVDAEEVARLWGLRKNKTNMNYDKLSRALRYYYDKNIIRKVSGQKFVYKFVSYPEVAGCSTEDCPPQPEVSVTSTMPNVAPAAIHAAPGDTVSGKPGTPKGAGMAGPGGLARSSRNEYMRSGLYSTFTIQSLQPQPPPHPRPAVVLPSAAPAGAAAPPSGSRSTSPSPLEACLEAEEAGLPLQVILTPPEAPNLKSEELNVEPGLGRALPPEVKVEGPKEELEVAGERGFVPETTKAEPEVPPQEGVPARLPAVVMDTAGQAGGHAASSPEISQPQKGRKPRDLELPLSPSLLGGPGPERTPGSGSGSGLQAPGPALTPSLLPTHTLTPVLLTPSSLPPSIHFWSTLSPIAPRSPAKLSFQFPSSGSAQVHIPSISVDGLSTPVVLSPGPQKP
# Method in brief: as §1
# [3] = target: T3, GABPA (Homo sapiens, UniProt Q06546 1-454)
# T3 sequence: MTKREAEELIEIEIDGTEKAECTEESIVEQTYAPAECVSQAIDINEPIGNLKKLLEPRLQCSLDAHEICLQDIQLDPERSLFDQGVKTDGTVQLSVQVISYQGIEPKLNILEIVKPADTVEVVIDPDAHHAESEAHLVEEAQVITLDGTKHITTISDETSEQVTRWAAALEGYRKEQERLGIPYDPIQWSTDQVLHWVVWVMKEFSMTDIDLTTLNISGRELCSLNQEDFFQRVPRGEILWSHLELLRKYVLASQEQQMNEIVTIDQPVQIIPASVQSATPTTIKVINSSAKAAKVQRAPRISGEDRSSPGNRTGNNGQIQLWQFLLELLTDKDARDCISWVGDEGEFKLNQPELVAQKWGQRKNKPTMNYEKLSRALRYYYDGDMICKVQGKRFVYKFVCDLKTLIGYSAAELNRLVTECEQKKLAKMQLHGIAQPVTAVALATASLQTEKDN
# Method in brief: as §1
# [4] = target: T4, ERG (Homo sapiens, UniProt P11308 1-479)
# T4 sequence: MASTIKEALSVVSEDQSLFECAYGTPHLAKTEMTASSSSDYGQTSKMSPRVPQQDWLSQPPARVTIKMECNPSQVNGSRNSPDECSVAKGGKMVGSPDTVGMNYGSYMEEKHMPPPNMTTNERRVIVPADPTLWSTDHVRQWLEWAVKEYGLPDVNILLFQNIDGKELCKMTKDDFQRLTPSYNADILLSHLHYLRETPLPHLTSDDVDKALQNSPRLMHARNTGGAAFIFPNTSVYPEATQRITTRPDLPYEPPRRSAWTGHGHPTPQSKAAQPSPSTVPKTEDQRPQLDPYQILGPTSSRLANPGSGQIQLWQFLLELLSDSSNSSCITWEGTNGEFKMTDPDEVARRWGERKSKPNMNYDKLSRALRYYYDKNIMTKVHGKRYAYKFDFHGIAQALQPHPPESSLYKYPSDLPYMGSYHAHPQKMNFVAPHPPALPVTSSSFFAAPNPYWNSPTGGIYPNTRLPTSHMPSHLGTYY
# Method in brief: as §1
# [5] = target: ELF1 (Homo sapiens, UniProt P32519 1-619)
# Method in brief: as §1
# [6] = target: T5, EHF (Homo sapiens, UniProt Q9NZC4 1-300)
# T5 sequence: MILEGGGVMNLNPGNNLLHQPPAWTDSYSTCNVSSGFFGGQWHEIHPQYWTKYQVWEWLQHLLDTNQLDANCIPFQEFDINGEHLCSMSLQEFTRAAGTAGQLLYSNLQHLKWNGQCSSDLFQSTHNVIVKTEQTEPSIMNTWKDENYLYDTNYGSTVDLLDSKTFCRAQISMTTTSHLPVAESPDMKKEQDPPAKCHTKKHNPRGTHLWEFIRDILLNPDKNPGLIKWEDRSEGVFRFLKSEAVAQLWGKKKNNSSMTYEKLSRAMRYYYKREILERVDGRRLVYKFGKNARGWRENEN
# Method in brief: as §1
# [7] = target: SPI1 (Homo sapiens, UniProt P17947 1-270)
# Method in brief: as §1
# [8] = target: SPIB (Homo sapiens, UniProt Q01892 1-262)
# Method in brief: as §1
# [9] = target: T6, ELK3 (Homo sapiens, UniProt P41970 1-407)
# T6 sequence: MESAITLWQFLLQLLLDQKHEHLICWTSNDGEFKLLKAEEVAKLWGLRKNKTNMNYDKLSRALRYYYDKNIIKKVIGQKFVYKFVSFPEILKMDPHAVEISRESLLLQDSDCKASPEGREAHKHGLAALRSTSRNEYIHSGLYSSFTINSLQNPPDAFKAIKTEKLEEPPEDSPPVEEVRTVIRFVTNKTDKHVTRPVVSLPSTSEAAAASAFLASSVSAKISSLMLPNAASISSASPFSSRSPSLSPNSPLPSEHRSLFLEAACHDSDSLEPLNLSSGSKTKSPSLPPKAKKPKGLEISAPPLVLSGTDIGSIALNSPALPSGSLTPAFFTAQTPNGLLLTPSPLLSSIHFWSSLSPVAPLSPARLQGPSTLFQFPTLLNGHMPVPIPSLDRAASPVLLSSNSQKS
# Method in brief: as §1
# [10] = target: T7, FEV (Homo sapiens, UniProt Q99581 1-238)
# T7 sequence: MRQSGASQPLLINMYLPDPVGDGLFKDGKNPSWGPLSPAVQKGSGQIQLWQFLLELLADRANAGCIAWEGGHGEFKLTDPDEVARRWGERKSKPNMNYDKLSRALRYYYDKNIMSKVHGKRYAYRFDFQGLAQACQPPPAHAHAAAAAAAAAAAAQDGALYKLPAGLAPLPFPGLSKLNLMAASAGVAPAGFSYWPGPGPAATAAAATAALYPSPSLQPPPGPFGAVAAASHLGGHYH
# Method in brief: as §1
# [11] = target: ETV5 (Homo sapiens, UniProt P41161 1-510)
# Method in brief: as §1
# [12] = target: T8, SPIC (Homo sapiens, UniProt Q8N5J4 1-248)
# T8 sequence: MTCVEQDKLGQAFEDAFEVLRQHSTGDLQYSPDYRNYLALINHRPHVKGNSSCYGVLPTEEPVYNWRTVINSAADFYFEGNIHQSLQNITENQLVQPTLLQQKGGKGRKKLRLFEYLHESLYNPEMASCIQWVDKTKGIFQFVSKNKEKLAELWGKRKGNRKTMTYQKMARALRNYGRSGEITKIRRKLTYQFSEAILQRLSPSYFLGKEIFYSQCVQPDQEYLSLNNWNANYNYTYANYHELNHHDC
# Method in brief: as §1
# [13] = target: ELF4 (Homo sapiens, UniProt Q99607 1-663)
# Method in brief: as §1
# [14] = target: T9, ELK4 (Homo sapiens, UniProt P28324-2 1-405)
# T9 sequence: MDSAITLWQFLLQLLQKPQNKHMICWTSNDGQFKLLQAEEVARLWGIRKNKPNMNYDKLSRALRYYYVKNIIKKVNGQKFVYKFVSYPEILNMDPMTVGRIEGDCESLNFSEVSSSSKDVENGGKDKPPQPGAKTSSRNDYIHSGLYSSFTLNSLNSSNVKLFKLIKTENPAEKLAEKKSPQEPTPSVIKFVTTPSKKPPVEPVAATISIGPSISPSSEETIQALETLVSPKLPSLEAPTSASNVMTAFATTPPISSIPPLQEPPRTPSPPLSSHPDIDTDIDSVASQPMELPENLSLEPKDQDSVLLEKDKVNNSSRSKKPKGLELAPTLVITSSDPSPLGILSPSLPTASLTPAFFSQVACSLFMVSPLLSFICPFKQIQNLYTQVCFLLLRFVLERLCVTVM
# Method in brief: as §1
# [15] = target: T10, ETV2 (Homo sapiens, UniProt O00321 1-342)
# T10 sequence: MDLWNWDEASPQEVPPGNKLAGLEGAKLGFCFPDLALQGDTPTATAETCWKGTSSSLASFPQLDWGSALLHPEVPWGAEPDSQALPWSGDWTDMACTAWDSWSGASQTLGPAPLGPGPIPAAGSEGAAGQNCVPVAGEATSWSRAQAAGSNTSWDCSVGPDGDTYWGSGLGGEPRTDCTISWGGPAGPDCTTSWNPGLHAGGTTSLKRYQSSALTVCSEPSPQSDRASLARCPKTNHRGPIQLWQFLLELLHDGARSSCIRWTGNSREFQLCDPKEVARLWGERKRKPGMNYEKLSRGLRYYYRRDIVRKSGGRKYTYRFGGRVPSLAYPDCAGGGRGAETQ
# Method in brief: as §1
# [16] = target: T11, ELF3 (Homo sapiens, UniProt P78545 1-371)
# T11 sequence: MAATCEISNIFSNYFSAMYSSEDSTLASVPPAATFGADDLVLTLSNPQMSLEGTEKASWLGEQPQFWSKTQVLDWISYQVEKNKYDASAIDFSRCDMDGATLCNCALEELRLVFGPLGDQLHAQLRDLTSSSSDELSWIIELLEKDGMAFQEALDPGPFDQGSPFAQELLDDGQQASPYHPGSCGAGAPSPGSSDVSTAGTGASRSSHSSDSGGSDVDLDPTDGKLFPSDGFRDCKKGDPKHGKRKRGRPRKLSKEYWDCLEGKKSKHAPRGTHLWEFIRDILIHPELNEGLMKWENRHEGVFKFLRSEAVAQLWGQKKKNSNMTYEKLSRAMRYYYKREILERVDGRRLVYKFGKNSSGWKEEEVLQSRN
# Method in brief: as §1
# [17] = target: ETV1 (Homo sapiens, UniProt P50549 1-477)
# Method in brief: as §1
# Chain of SPIB (Q01892 whole entry): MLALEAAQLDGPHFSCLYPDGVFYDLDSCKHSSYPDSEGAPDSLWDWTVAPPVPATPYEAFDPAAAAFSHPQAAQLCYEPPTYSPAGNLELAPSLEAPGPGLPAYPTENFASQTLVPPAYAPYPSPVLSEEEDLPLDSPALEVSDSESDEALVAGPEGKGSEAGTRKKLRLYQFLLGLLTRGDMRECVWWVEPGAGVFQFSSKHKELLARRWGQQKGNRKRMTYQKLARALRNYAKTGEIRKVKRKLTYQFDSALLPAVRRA
# Chain of ELF1 (P32519 whole entry): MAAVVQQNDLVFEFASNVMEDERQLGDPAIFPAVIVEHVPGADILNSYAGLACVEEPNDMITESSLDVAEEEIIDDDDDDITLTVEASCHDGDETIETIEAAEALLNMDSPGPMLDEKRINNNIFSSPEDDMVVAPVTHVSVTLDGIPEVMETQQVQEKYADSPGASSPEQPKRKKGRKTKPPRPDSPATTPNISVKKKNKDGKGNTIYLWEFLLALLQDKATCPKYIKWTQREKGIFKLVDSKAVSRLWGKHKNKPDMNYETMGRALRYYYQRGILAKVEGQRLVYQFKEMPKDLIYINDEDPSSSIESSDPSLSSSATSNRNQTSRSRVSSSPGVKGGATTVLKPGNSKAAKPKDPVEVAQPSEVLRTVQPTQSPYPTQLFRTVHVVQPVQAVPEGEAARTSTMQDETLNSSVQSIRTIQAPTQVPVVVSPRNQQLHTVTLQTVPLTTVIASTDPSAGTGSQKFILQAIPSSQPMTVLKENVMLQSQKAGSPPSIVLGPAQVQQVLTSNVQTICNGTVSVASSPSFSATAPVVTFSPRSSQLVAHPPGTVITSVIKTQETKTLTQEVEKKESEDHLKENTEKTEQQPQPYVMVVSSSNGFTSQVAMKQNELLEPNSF
# Chain of ETV1 (P50549 whole entry): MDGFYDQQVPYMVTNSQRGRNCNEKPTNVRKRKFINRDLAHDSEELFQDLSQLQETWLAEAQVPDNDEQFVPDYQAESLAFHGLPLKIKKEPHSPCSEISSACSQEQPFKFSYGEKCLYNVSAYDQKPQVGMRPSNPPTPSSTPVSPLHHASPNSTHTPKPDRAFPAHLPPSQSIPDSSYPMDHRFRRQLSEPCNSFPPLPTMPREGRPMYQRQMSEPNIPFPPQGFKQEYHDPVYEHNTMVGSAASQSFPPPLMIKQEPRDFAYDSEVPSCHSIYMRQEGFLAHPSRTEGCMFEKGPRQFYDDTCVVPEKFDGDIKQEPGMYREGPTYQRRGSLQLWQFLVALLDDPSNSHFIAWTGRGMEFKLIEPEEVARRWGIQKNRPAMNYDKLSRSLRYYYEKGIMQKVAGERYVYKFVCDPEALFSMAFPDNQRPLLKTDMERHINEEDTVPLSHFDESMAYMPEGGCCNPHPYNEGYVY
# Chain of ETV5 (P41161 whole entry): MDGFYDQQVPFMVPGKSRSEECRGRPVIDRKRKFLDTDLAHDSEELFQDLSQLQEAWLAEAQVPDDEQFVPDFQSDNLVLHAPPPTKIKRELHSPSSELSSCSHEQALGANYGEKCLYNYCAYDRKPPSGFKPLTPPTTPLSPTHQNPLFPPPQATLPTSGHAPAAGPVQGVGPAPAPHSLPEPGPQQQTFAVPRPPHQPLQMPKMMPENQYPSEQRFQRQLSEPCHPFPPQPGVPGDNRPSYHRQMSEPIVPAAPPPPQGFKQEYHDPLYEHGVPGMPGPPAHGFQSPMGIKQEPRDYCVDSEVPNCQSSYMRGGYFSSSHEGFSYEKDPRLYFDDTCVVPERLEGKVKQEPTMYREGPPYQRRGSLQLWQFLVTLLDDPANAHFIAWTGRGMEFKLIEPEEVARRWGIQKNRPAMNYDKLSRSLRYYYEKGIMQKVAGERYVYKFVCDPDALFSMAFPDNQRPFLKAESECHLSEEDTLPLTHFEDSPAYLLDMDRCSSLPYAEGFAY
# Chain of ELF4 (Q99607 whole entry): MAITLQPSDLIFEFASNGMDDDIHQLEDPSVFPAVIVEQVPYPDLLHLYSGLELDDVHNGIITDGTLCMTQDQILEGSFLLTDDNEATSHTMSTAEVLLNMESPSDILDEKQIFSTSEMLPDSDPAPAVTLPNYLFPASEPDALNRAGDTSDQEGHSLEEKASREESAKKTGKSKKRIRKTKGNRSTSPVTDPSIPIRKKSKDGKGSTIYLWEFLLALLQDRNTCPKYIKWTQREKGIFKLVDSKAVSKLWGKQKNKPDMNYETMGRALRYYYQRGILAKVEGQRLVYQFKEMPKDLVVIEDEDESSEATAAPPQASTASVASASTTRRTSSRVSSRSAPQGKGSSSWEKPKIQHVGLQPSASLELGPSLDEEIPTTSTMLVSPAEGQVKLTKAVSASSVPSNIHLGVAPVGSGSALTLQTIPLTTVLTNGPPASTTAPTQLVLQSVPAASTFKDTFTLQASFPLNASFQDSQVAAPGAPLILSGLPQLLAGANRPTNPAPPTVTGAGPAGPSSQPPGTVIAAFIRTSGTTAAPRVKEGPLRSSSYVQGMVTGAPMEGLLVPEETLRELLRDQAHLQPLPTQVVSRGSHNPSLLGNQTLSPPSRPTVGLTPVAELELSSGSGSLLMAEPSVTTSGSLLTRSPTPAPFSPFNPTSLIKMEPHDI
Sequence,binding signal [1],binding signal [2],binding signal [3],binding signal [4],binding signal [5],binding signal [6],binding signal [7],binding signal [8],binding signal [9],binding signal [10],binding signal [11],binding signal [12],binding signal [13],binding signal [14],binding signal [15],binding signal [16],binding signal [17]
TGTCCC,"1.27 fold enrichment (6-mer frequency, TF over GST control)","1.35 fold enrichment (6-mer frequency, TF over GST control)","1.33 fold enrichment (6-mer frequency, TF over GST control)","1.38 fold enrichment (6-mer frequency, TF over GST control)","1.28 fold enrichment (6-mer frequency, TF over GST control)","1.32 fold enrichment (6-mer frequency, TF over GST control)","1.22 fold enrichment (6-mer frequency, TF over GST control)","1.36 fold enrichment (6-mer frequency, TF over GST control)","1.47 fold enrichment (6-mer frequency, TF over GST control)","1.39 fold enrichment (6-mer frequency, TF over GST control)","1.35 fold enrichment (6-mer frequency, TF over GST control)","1.26 fold enrichment (6-mer frequency, TF over GST control)","1.29 fold enrichment (6-mer frequency, TF over GST control)","1.4 fold enrichment (6-mer frequency, TF over GST control)","1.44 fold enrichment (6-mer frequency, TF over GST control)","1.65 fold enrichment (6-mer frequency, TF over GST control)","1.31 fold enrichment (6-mer frequency, TF over GST control)"
CAAACC,"1.16 fold enrichment (6-mer frequency, TF over GST control)","1.15 fold enrichment (6-mer frequency, TF over GST control)","1.11 fold enrichment (6-mer frequency, TF over GST control)","1.16 fold enrichment (6-mer frequency, TF over GST control)","1.13 fold enrichment (6-mer frequency, TF over GST control)","1.05 fold enrichment (6-mer frequency, TF over GST control)","1.15 fold enrichment (6-mer frequency, TF over GST control)","1.06 fold enrichment (6-mer frequency, TF over GST control)","1.15 fold enrichment (6-mer frequency, TF over GST control)","1.18 fold enrichment (6-mer frequency, TF over GST control)","1.05 fold enrichment (6-mer frequency, TF over GST control)","1.06 fold enrichment (6-mer frequency, TF over GST control)","1.2 fold enrichment (6-mer frequency, TF over GST control)","1.05 fold enrichment (6-mer frequency, TF over GST control)","1.12 fold enrichment (6-mer frequency, TF over GST control)","1.15 fold enrichment (6-mer frequency, TF over GST control)","1.18 fold enrichment (6-mer frequency, TF over GST control)"
CGGATA,"1.15 fold enrichment (6-mer frequency, TF over GST control)","1.27 fold enrichment (6-mer frequency, TF over GST control)","1.09 fold enrichment (6-mer frequency, TF over GST control)","1.5 fold enrichment (6-mer frequency, TF over GST control)","1.16 fold enrichment (6-mer frequency, TF over GST control)","1.19 fold enrichment (6-mer frequency, TF over GST control)","1.1 fold enrichment (6-mer frequency, TF over GST control)","1.15 fold enrichment (6-mer frequency, TF over GST control)","1.33 fold enrichment (6-mer frequency, TF over GST control)","2.83 fold enrichment (6-mer frequency, TF over GST control)","1.34 fold enrichment (6-mer frequency, TF over GST control)","1.2 fold enrichment (6-mer frequency, TF over GST control)","1.03 fold enrichment (6-mer frequency, TF over GST control)","1.16 fold enrichment (6-mer frequency, TF over GST control)","1.23 fold enrichment (6-mer frequency, TF over GST control)","1.31 fold enrichment (6-mer frequency, TF over GST control)","1.26 fold enrichment (6-mer frequency, TF over GST control)"
